Drawing on PubChem BioAssay (NCATS), this text covers Potency for 37 compounds.

Records with an inconclusive call do not appear. Active and inactive are the calls of the source. Calls follow the shape of the dose curve; as a rule, active = well fitted cell-killing curve with a large enough effect; inconclusive = small, poorly fitted or top-dose-only effect, or effect the other way; inactive = no such curve, though single readings can be large or run the other way.
Potency is read from the fitted curve at half-maximal effect.

The nature of this assay: Quantitative High-Throughput drug screen in 47 multiple myeloma cell lines against the NCATS MIPE library collection: FR4_PLB cell viability assay (AID 1918924; also: nearly all actives have a fitted effect of over 35% in size). The conditions noted are these: FR4_PLB myeloma cells viability, CellTiter-Glo ATP, 48 h; series mostly up to 45.8 µM. In outline: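 Relative luminescence from CellTiter-Glo served as the viability signal, referenced to DMSO-treated (100%) and cell-free medium (0%) controls. Treatment lasted 48 hours at 37C with 500 cells per well.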
For the compound `O=C(O)Cn1nnc(-c2cc(N3CCC(Oc4cc(F)ccc4Br)CC3)no2)n1`, the Potency entry was “inactive”.
Take `C[C@@]12O[C@@H](C[C@]1(O)CO)n1c3ccccc3c3c4c(c5c6ccccc6n2c5c31)CNC4=O`: the Potency was 6.62 µM (active).
Then `COc1ccc(C=Cc2cc(OC)c(OC)c(OC)c2)cc1O`, with “inactive”; and `CC=CC1=C(C(=O)O)N2C(=O)[C@H](NC(=O)[C@H](N)c3ccc(O)cc3)[C@@H]2SC1`, with “inactive”; and `O=C(O)c1ccc2cc(-c3ccc(O)c(C45CC6CC(CC(C6)C4)C5)c3)ccc2c1`, with 23.5 µM (active).
In the case of `O=C(C=Cc1cccc(S(=O)(=O)Nc2ccccc2)c1)NO` it was 1.52 µM (active); in that of `CC(NCc1ccc2c(c1)nc(NC(=O)c1ccc(-c3cn[nH]c3)s1)n2CC(C)(C)O)C(C)(C)C` (configuration not stated), 0.372 µM (active).
In the case of `C[C@H]1C[C@@H]2[C@@H]([C@@H](O)C[C@@]3(C)[C@H]2CC[C@]3(O)C(=O)CO)[C@@]2(C)C=CC(=O)C=C12` it was “inactive”; in that of `CC1(C)O[C@@H]2C[C@@H]3[C@H]4C[C@@H](F)C5=CC(=O)C=C[C@]5(C)[C@@]4(F)[C@@H](O)C[C@]3(C)[C@]2(C(=O)CO)O1`, “inactive”.
As to `CC(O)C1C(=O)N2C(C(=O)O)=C(SC3CNC(C(=O)N(C)C)C3)C(C)C12` (configuration not stated), the Potency entry is “inactive”.
Take `CC(C)c1ccccc1Cc1cc(C(=O)Nc2ccc(S(=O)(=O)c3ccccc3C(C)(C)C)cc2)c(O)c(O)c1O`: the Potency is 9.35 µM (active).
Then `Cc1cc(N2CCOCC2)cc2[nH]c(-c3c(NC[C@@H](O)c4cccc(Cl)c4)cc[nH]c3=O)nc12`, with 23.5 µM (active); and `CC(=O)Nc1sc2c(c1-c1nc3ccccc3s1)CNC2`, with 20.9 µM (active); and `C1=CCOCc2cc(ccc2OCCN2CCCC2)Nc2nccc(n2)-c2cccc(c2)OCC1`, with 3.32 µM (active).
In the case of `Clc1cccc(-n2nnnc2NCc2ccccc2Oc2ccccn2)c1Cl` it was “inactive”; in that of `CC1(C)OC2=C(C(=O)c3ccccc3C2=O)[C@H](NCc2ccccc2)[C@H]1O`, 2.64 µM (active).
Then `COC(=O)[C@]12CCC(C)(C)C[C@@H]1[C@@H]1C(=O)C=C3[C@@]4(C)C=C(C#N)C(=O)C(C)(C)[C@@H]4CC[C@@]3(C)[C@]1(C)CC2`, with 0.372 µM (active); and `O=C1CCC[C@@H]2[C@H]3CCC[N+]4([O-])CCC[C@@H](CN12)[C@@H]34` (some centres not stated), with “inactive”; and `CC1=C(CO)C(=O)O[C@@H]([C@@H](C)[C@H]2CC[C@H]3[C@@H]4C[C@H]5O[C@]56[C@@H](O)C=CC(=O)[C@]6(C)[C@@H]4CC[C@]23C)C1`, with 0.372 µM (active).
For `CCCCc1nc2cc(C=CC(=O)NO)ccc2n1CCN(CC)CC`, the Potency was 0.0833 µM (active).
Regarding `CCC[C@H](NC(=O)C(C#N)=Cc1cccc(Br)n1)c1ccccc1`, the Potency was 2.64 µM (active).
Take `Cn1c2ccccc2c2c3c(c4c5ccccc5n(CCC#N)c4c21)CNC3=O`: the Potency is 4.69 µM (active).
On to `COc1ccc(CC2SC(=O)NC2=O)cc1C(=O)NCc1ccc(C(F)(F)F)cc1` (configuration not stated), for which the Potency entry was “inactive”.
Then `Cc1ccc(S(=O)(=O)Nc2cc(Cl)ccc2C(=O)Nc2nc(-c3ccccc3)cs2)cc1`, with 20.9 µM (active).
For `COc1cccc2nc(-c3cccs3)nc(NN3C(=O)C=C(C)C3=O)c12`, the Potency was 1.87 µM (active).
Then `O=c1[nH]nc(Sc2ncc([N+](=O)[O-])s2)n1-c1ccc2c(c1)OCCO2`, with 7.43 µM (active); and `C[C@@H]1CN(CC(=O)Nc2ccc3c(c2)Cc2cccc(-c4cc(=O)cc(N5CCOCC5)o4)c2S3)C[C@H](C)O1`, with 16.6 µM (active).
Consider `O=C(O)CO.[NH2-].[NH2-].[Pt+2]`, for which the Potency entry is “inactive”.
In the case of `CCCCN1CCC(CNC(=O)c2c3n(c4ccccc24)CCCO3)CC1` it was 11.8 µM (active); in that of `Cc1[nH]c2ccccc2c1CCNCc1ccc(C=CC(=O)NO)cc1`, 0.0469 µM (active).
For `CCOc1ccccc1OCCNC(C)Cc1ccc(OC)c(S(N)(=O)=O)c1` (configuration not stated), the Potency result is “inactive”.
Then `CN(C)CC=CC(=O)Nc1cc2c(Nc3ccc(F)c(Cl)c3)ncnc2cc1O[C@H]1CCOC1`, with 14.8 µM (active); and `CC[C@H]1CN2CCc3cc(OC)c(OC)cc3[C@H]2C[C@@H]1C[C@@H]1NCCc2cc(OC)c(OC)cc21`, with 0.372 µM (active); and `COc1cc2ncnc(Nc3ccc(F)c(Cl)c3)c2cc1NC(=O)C=CCN1CCCCC1`, with 26.4 µM (active).
Consider `Cc1cccc(C=NNc2cc(N3CCOCC3)nc(OCCc3ccccn3)n2)c1`, for which the Potency was 4.69 µM (active).
Regarding `CC(C)(C)c1cnc(CSc2cnc(NC(=O)C3CCNCC3)s2)o1`, the Potency was 0.0935 µM (active).
On to `CC=C1NC(=O)[C@H]2CSSCCC=C[C@H](CC(=O)N[C@H](C(C)C)C(=O)N2)OC(=O)[C@H](C(C)C)NC1=O`, for which the Potency was 0.0105 µM (active).
